# From PubChem BioAssay
# Hits are enriched below; roughly 1.5% of the tested compounds scored in any of these assays.
# PP1 inh = PP1-alpha (human) inhibition in PP5 counter-screen. P62136. purified PP1alpha, OMFP fluorescence. inhibition, % at 6.7 µM. 320,000 compounds, 0.9% hits. AID 2235;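 active = inhibition above the mean inhibition of all tested compounds plus 3 SD, computed separately for each screening campaign, cut at about 15% in these data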
# DYRK1A inh = blocks rat Dyrk1A kinase activity | inhibition, % at 12.5 µM | 310,000 compounds, 0.43% hits | ADP-Glo luminescence, NFATc1 peptide | Q63470; in the data active = inhibition above about 50%;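 also: plate controls were vehicle with enzyme for no effect and no enzyme for full effect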
# HIF act = HIF pathway transcriptional activation | U2OS HRE-luciferase reporter, luminescence; normalized: DMSO 0%, desferrioxamine 100% | activation, % at 7.5 µM (by protocol) | 300,000 compounds, 0.32% hits;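 active = mean activation of at least 10% of the iron chelator positive control signal, with at least half of replicates also reaching 10%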
# STK33 inh = blocks human STK33 kinase activity; Q9BYT3; purified STK33, MBP phosphorylation, ADP-Glo luminescence; inhibition, % at 10 µM; 320,000 compounds, 0.073% hits; AID 2661;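 active = inhibition at or above 25%, using the most active replicate where run in duplicate; inactive = inhibition below 25%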
# Target sequence (Q9BYT3 whole entry, looked up): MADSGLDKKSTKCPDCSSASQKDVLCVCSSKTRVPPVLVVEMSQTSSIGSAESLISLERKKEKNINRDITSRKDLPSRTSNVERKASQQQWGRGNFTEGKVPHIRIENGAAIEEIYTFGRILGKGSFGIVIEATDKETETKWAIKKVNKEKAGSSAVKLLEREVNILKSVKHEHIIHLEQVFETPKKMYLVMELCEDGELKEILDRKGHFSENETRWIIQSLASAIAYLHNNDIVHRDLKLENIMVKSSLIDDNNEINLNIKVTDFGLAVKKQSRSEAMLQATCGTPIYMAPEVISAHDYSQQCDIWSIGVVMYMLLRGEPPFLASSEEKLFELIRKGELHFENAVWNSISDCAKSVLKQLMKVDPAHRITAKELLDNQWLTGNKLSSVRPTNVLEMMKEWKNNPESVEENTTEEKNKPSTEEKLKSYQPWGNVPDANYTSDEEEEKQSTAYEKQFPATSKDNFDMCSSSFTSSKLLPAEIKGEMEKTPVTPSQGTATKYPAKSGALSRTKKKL
# PP5 primary = blocks human protein phosphatase 5 activity; purified PP5c, OMFP substrate fluorescence; 320,000 compounds, 0.18% hits; inhibition, % at 6.7 µM;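 active = inhibition above the campaign's mean inhibition across all tested compounds plus 3 SD, cut at about 9.5% in these data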;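 also: 0% = DMSO only and 100% = 100 µM cantharidin control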
# PP1 confirm = human PP1 phosphatase inhibition, confirmation. shares compounds with PP1 inh. purified PP1alpha, OMFP substrate fluorescence. inhibition, % at 6.7 µM. 1,900 compounds, 52% hits;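 active = mean PP1 inhibition above a set limit taken from the earlier primary screen, cut at about 15% in these data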
# PP5 counter = counter-screen for PP1 inhibitors: human PP5 phosphatase inhibition. shares compounds with PP1 inh. 1,900 compounds, 4% hits. inhibition, % at 6.7 µM. purified PP5c, OMFP fluorescence;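 active = mean PP5 inhibition over triplicate wells above about 9.5% taken from the earlier PP1 screen, limit read from the data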
# An asterisk follows results filed as active; / = no result shown.
SMILES,PP1 inh,DYRK1A inh,HIF act,STK33 inh,PP5 primary,PP1 confirm,PP5 counter
COC(CNC(=O)C(=O)Nc1cc2c3c(c1)CC(=O)N3CCC2)OC,-2,-6,0,0,3,/,/
O=C(CNC(=O)c1ccc(Br)o1)NCC(=O)OCc1ccccc1,-1,-1,0,2,0,/,/
Cc1ccc(-n2nc(C(=O)O)cc2-c2ccccc2)cc1,33*,-8,-1,-1,-1,31*,-4
O=S(=O)(Nc1cccc(-c2ccc(N3CCCCCC3)nn2)c1)c1cccc(F)c1,18*,/,4,0,1,4,1
COc1cnc(-c2ccccn2)nc1Sc1ccccc1,55*,-2,2,3,11*,48*,-1
COC(=O)c1sc2ccccc2c1NC(=O)c1ccc(S(=O)(=O)N2CC(C)CC(C)C2)cc1 (stereo not drawn),2,-7,0,0,-2,/,/
CCN1CCN(S(=O)(=O)c2c[nH]c(C(=O)OC)c2)CC1,-2,-3,0,0,-2,/,/
COc1cc(/C=C2\C(=N)N3N=C(S(C)(=O)=O)SC3=NC2=O)ccc1OS(=O)(=O)c1ccc(C)cc1,9,9,2,3,1,/,/
C/C(CC(=O)Nc1ccc(OCc2ccccc2)cc1)=N\NC(=O)C(=O)Nc1cccc(C)c1,18*,0,0,-1,-2,0,-6
Cc1ccc(-c2nn(-c3ccccc3)cc2C2CC(c3cccs3)=NN2C(=O)CCCC(=O)O)cc1 (stereo not drawn),12,7,0,-2,-1,/,/
Oc1ccc(C[C@@H]2CNCCN2CCc2cccc(F)c2)cc1,-2,5,1,-2,0,/,/
COc1cnc(-c2ccccn2)nc1Sc1ccc(F)cc1,43*,-6,0,-2,7,51*,0
Cc1ccc(C)c(Cn2nnc3c(=O)[nH]c(C(=O)NCc4ccco4)nc32)c1,19*,/,1,-2,1,4,-5
NC(=O)c1ccsc1NC(=O)COC(=O)c1ccc(Cl)nc1,1,5,-21,-1,-2,/,/
COc1ccc(NC(=O)c2ccccc2)cc1,4,8,/,-1,1,/,/
Nc1nc(SCC(=O)Nc2ccc(C(F)(F)F)cc2)[nH]c(=O)c1NC(=O)c1ccc(F)c(F)c1,-1,-5,0,-2,0,/,/
CC(C)(C)c1cc(NCCCn2ccnc2)n2ncc(-c3ccc(Cl)cc3)c2n1,38*,-31,1,1,10*,39*,4
CCn1c(C(C)NC(=O)c2cccc(C)c2)n[nH]c1=S (stereo not drawn),-6,-3,0,0,4,/,/
Cc1ccc(-c2csc(Cc3nc(-c4ccc5c(c4)CCC(=O)N5)cs3)n2)cc1,36*,-6,3,-1,4,16*,-2
Cn1cc(-c2nnc(-c3ccccc3)o2)c2ccccc21,0,8,0,0,0,/,/
CCOc1ccc2nc3cc(NCc4ccc(OC)cc4)ccc3c(N)c2c1,65*,1,0,1,15*,16*,38*
O=C(O)c1cc(-c2ccc(N3CCOCC3)cc2)nn1-c1ccc(F)cc1F,24*,2,0,-1,2,27*,-3
CCN(CC)CCCN1C(=O)C(O)=C(C(=O)c2ccco2)C1c1ccc(C)o1 (stereo not drawn),-1,6,1,0,2,/,/
Cc1cc(N2CCCCC2)nc(SCC(=O)c2ccccc2)n1,-2,-9,4,-2,4,/,/
O=c1c2cc(Br)ccc2nc(-c2ccc(Cl)cc2)n1O,0,-1,0,0,-1,/,/
SMILES,PP1 inh,DYRK1A inh,HIF act,STK33 inh,PP5 primary,PP1 confirm,PP5 counter
O=C(c1nc2ccccn2c1CN1CCCC(c2nc3ccccc3o2)C1)N1CCCC1 (stereo not drawn),-1,5,1,-2,-2,/,/
CCOC(=O)C1=C(c2ccccc2)NC(N)=NC1c1ccc(OCc2ccc(Cl)cc2)c(OC)c1 (stereo not drawn),25*,-4,1,8,5,29*,0
O=C(O)c1ccc(N=c2oc3cc(O)ccc3cc2C(=O)NCc2ccccc2)cc1,7,35,0,4,-2,/,/
Cc1ccccc1NC(=O)Cn1c(O)c(N=NC(=O)c2ccccc2O)c2ccccc21,20*,-4,0,0,2,24*,-5
O=[N+]([O-])c1cc(/C=N/n2c(-c3ccncc3)n[nH]c2=S)ccc1Cl,25*,-3,0,-1,1,4,-2
CN(CC(=O)Nc1ccccc1N1CCCC1)S(=O)(=O)c1ccc(F)cc1,74*,-1,0,0,1,-20,-3
COc1cc(NC(=O)c2cnc(N)s2)cc(C(=O)Nc2cccc(C(F)(F)F)c2)c1,32*,/,-1,1,7,34*,1
Cc1ccc2nc(NNC(=O)c3ccc(S(=O)(=O)N4CCc5ccccc5C4)cc3)sc2c1,29*,10,99*,0,1,25*,2
COC(=O)c1ccc(CSc2nc3scc(-c4cccs4)c3c(=O)[nH]2)o1,22*,-4,0,0,1,9,-2
NC(=O)CC(NC(=O)Cc1ccc(Br)cc1)c1ccc(NCCOc2ccccc2)c([N+](=O)[O-])c1 (stereo not drawn),20*,3,0,0,1,26*,-4
O=C(N/N=C/c1ccc(O)c(O)c1)c1cccc(S(=O)(=O)N2CCCCC2)c1,4,-14,0,0,-1,/,/
CCOc1ccccc1NC(=O)COC(=O)Cc1ccsc1,3,/,/,/,1,/,/
O=C(Nc1cccc(C(F)(F)F)c1)C1CCCO1 (stereo not drawn),-1,0,0,-1,3,/,/
CC(C1CC2CCC1C2)n1c(COc2ccccc2F)nnc1SCC(N)=O (stereo not drawn),1,2,0,-1,1,/,/
Cc1nnc(NC(=O)CCN2C(=O)/C(=C\c3ccccc3)SC2=S)s1,-2,-2,0,-2,2,/,/
O=C(Nc1cccc(-c2cn3cccnc3n2)c1)c1ccco1,9,0,0,9,3,/,/
Cc1ccc2nc(N3C(=O)C(O)=C(C(=O)c4ccco4)C3c3ccc(C)o3)sc2c1 (stereo not drawn),26*,8,3,-2,2,25*,0
Cn1cc(CN2CCN(Cc3ccccc3)CC2)c(-c2cccc(Cl)c2)n1,-1,0,0,-1,-1,/,/
CCN(CC)CCOC(=O)c1ccc(N/C=C(/C#N)c2nc(-c3cccc(OC)c3)cs2)cc1,54*,/,0,1,1,9,-2
Cc1ccc(S(=O)(=O)N2[C@@H](c3ccc(Cl)cc3)C(C(=O)O)=CC[C@H]2c2ccc(Cl)cc2)cc1,21*,4,/,0,5,12,0
COCCn1c(=NC(=O)c2cc(-c3cccs3)nc3ccccc23)sc2cc(S(N)(=O)=O)ccc21,14,-9,0,1,2,/,/
O=C(CCc1nc2sc3c(c2c(=O)[nH]1)CCCC3)NCCOc1ccccc1,-5,-7,0,-3,-4,/,/
